Screening results: PubChem BioAssay, Corson Lab, School of Medicine, Indiana University
FECH block: inhibitors of human ferrochelatase; P22830; purified FECH, Ni-mesoporphyrin absorbance 550 nm; AID 1671448; hit rate 3.3% among 20,000; calls only at 10 µM (by protocol);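 active means enzyme reaction rate more than 3 SD below the solvent-only control wells on the same plate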;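 further: lower slope than DMSO wells means FECH inhibition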
Target sequence (P22830 whole entry, looked up): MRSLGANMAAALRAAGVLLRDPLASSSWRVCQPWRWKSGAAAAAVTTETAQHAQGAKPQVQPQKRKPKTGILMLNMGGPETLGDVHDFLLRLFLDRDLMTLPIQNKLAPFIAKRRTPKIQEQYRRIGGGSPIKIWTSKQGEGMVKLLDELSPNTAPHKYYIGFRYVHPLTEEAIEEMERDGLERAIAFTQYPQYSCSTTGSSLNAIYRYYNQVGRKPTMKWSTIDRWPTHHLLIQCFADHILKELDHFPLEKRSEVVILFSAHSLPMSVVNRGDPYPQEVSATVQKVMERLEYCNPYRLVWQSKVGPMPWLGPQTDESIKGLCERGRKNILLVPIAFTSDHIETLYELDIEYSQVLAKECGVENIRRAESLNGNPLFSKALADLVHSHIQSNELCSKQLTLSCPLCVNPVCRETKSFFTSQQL
Large screens that a line does not name were inactive. The full list was thinned out, with hits kept by preference.

CC(=O)c1ccc(NC(=O)Cn2c(C(=O)OC(C)C)cc3ccsc32)cc1	FECH block active
CCc1ccc(NC(=O)NCCn2c(-c3ccncc3)nc3cccnc32)cc1	none
Cc1nn(C)c(C)c1CN(C(=O)c1cnn2ccn(C)c12)C1CC1	none
CCOC(=O)c1ccc(N2CCn3nc(C(=O)OC)cc3C2)nc1	none
CCOC(=O)Cn1c(=O)n(-c2ccc(C)c(C)c2)c2nc(-c3ccc(F)cc3)nc(C(N)=O)c21	none
Cc1ccc(NC(=O)NCCc2nc3cccnc3n2-c2ccccc2)cc1C	none
CCCc1nc2nc[nH]n2c(=O)c1NC(=O)Nc1ccc(F)cc1F	none
COc1ccccc1CNC(=O)c1nc[nH]c1C(=O)N1CCC(O)(c2ccc(Cl)cc2)CC1	FECH block active
CCCOCCN1CCN(c2ncnc3[nH]ccc23)CC1	none
COc1ccccc1NC(=O)CN1CCCN(Cc2cccc(C)c2)S1(=O)=O	FECH block active
O=C(CN1CCN(Cc2ccc(F)cc2Cl)S1(=O)=O)Nc1cccc(F)c1	none
CCOc1ccc(NC(=O)NCCn2c(-c3ccncc3)nc3cccnc32)cc1	none
c1csc(CCCc2nc(C3CC3)n[nH]2)c1	none
OCc1ccc(CN2CCCCC2CN2CCOCC2)o1 (configuration not stated)	none
COC(=O)c1cc(NC(=O)CN2c3ccc(F)cc3-c3ccccc3S2(=O)=O)cc(C(=O)OC)c1	FECH block active
CCCC(=O)N(Cc1nc2nc(C)cc(C)n2n1)c1cccc(C)c1	FECH block active
CN1C(=O)COc2ccc(C(=O)NCc3cnn4ccccc34)cc21	none
CC(C)n1cnnc1CN(C)Cc1coc2ccc(Cl)cc2c1=O	none
COc1ncccc1C(=O)N1CC(c2ccccn2)C1	none
Cn1c(=O)n(Cc2ccncc2)c(=O)c2cnc(-c3cccnc3)nc21	none
O=c1[nH]cccc1-c1ccc2c(c1)OCO2	none
CCOc1ccccc1NC(=O)CN1CCCN(Cc2ccc(OC)cc2)S1(=O)=O	none
CCc1cc(Sc2ccccc2NC(=O)Cc2cccc(OC)c2)n2ncnc2n1	none
Cc1ccc2oc(=O)n(CC(=O)NC3CCC(n4cnnc4)CC3)c2c1 (configuration not stated)	none
O=C(NCc1ccc(F)cc1)C1CCCN1c1nnc(N2CCCCC2=O)s1 (configuration not stated)	none
CC(C)CCNC(=O)c1nc[nH]c1C(=O)NCc1ccccc1	none
CCc1ccc(S(=O)(=O)N2CCN(Cc3nc4cccnc4n3-c3ccc(C)cc3)CC2)cc1	none
CNC(=O)c1ccc(-c2nc(CN3CCN(S(=O)(=O)N(C)C)CC3)c(C)o2)cc1	none
NS(=O)(=O)c1ccc(NC(=O)c2noc3c2CCCC3)cc1	none
CCc1c(C)nc2ncnn2c1Sc1ccc(NC(=O)c2ccc(OC)cc2)cc1	none
CCOC(=O)c1ccccc1NC(=O)CN1CCN(Cc2ccccc2C)S1(=O)=O	none
CC1=C(c2ccccc2)C1c1nc(CC2CCN(C)CC2)no1 (configuration not stated)	none
COc1ccc(CN2CCN(c3cc(OC)ncn3)CC2=O)cc1	none
CCCC(=O)Nc1cccc(C(=O)N(C)Cc2cc(C(C)(C)C)n[nH]2)c1	none
Cc1n[nH]c(C)c1CCN(C)C(=O)c1cn(C2CCCCCC2)nn1	none
CCc1nc(OCC(=O)NCCOC)c2c(-c3ccc(F)cc3)noc2n1	none
CCC(=O)Nc1nc2n(n1)C(c1ccccc1Cl)C=C(c1ccc(Cl)cc1)N2 (configuration not stated)	none
CN(Cc1cccc(C(=O)Nc2cn(C)nn2)c1)CC1Cc2ccccc2O1 (configuration not stated)	none
CCc1c(C)nc2ncnn2c1Sc1ccccc1NC(=O)c1ccccc1C	none
CCN(CC)C(=O)c1ccccc1NC(=O)CN1c2ccc(F)cc2-c2ccccc2S1(=O)=O	FECH block active
CC(C)(C)CNC(=O)c1nc[nH]c1C(=O)N1CCC(O)(c2ccc(Cl)cc2)CC1	none
Cc1cccc(Nc2nc(NCCN(C)C)nc3c2cnn3-c2ccccc2)c1	none
Cc1ccc(C2=CC(c3ccccc3Cl)n3nc(NC(=O)CC(C)C)nc3N2)cc1 (configuration not stated)	FECH block active
CCc1c(C)nc2ncnn2c1Sc1ccc(NS(=O)(=O)c2ccc(C(C)C)cc2)cc1	none
CN1CCC(Cc2noc(CCN3CCCCCC3=O)n2)CC1	none
C=CCN(Cc1ccccc1Cl)C(=O)CCN(C)S(C)(=O)=O	none
CN1CCCN(C(=O)c2ccc(CC3CCCNC3)cc2)CC1 (configuration not stated)	none
CCc1cccc(C)c1NS(=O)(=O)c1cc(N2C(=O)CCS2(=O)=O)ccc1C	FECH block active
Cc1cccc(N(Cc2nc3nc(C)cc(C)n3n2)C(=O)c2ccccc2C)c1	FECH block active
CC(=O)NCCc1cn(-c2ccc3c(c2)CCCN3C(C)=O)cn1	none
CCc1cccc(C)c1NC(=O)CSCc1nc(-c2ccc(F)cc2)no1	none
CCCc1c(C)nc2ncnn2c1Sc1ccc(NC(=O)c2ccccc2)cc1	none
COC(=O)CNS(=O)(=O)c1cc(N2C(=O)CCS2(=O)=O)ccc1OC	none
COc1ccc(CC(=O)N(Cc2nc3nc(C)cc(C)n3n2)c2ccc(Cl)cc2)cc1	none
Cc1cccc(CN2CCC3(CCCN(C(=O)COc4ccccc4)C3)C2)n1 (configuration not stated)	none
O=C(Nc1ncns1)c1cccc(CN2CC[C@H](O)C2)c1	none
CC(C)CC(=O)Nc1nc2n(n1)C(c1ccc(F)cc1)C=C(c1ccc(Cl)cc1)N2 (configuration not stated)	none
Cc1cc(NC(=O)c2ccc(F)c(F)c2)n(-c2ncnc3c2cnn3-c2cccc(C)c2C)n1	none
Cc1cccc(NCc2cc(=O)n3[nH]c(NCc4ccccc4)nc3n2)c1	none
COc1ccc(NC(=O)CN2c3ccc(Br)cc3-c3ccccc3S2(=O)=O)cc1	none
Cc1ccc(Oc2ncccc2CNC(=O)c2nc[nH]c2C)cn1	none
CCOC(=O)C1CCN(S(=O)(=O)c2cc(N3C(=O)CCS3(=O)=O)ccc2C)CC1	none
COC(=O)c1ncccc1OCc1nc(-c2sccc2C)oc1C	none
Cc1ccc(NC(=O)CN2C(=O)CN(C)C(=O)c3ccccc32)cc1	none
Cc1ccc(N2C(=O)CCS2(=O)=O)cc1S(=O)(=O)Nc1cccc(C)c1C	none
CCOc1c(NC2CCCC2)c(=O)c1=O	none
COCc1cc(CN(C)c2ncnc3[nH]ccc23)[nH]n1	none
CCc1nccc(CN2CCCC(CNC(=O)c3ccc[nH]3)C2)n1 (configuration not stated)	none
COc1ccc(NC(=O)CN2CCN(Cc3ccc(F)cc3Cl)S2(=O)=O)cc1Cl	FECH block active
COc1cc(OC)c(NC(=O)CN2CCCN(Cc3ccccc3)S2(=O)=O)cc1Cl	FECH block active
CCOc1ccc(S(=O)(=O)NCCn2c(C(F)(F)F)nc3cccnc32)cc1	FECH block active
CN(Cc1n[nH]c2c1CCCCC2)S(=O)(=O)NCc1ccccc1	none
COc1ccccc1CNC(=O)c1[nH]cnc1C(=O)NCCc1c[nH]c2ccccc12	none
CC(C)CC1(CO)CCCN(C(=O)c2cccc(C#CC(C)(C)O)c2)C1 (configuration not stated)	FECH block active
O=C(c1ccc(CC2CCCNC2)cc1)N1CCN(C2CCCC2)C(=O)C1 (configuration not stated)	none
CCCn1cnnc1CN1CC(C(=O)O)CC1=O (configuration not stated)	none
